Assay outcomes (PubChem)
HCV inhibitor: blocks hepatitis C virus | 3.4% of 340,000 active | Huh7.5.1 HCVcc-Cre infection, luciferase reporter, 44 h | AID 651820 | Potency, µM (highest dose often 41.8 µM), inactives show at the highest dose activity change, negative = inhibition, usual class: inhibitors
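Luciferase read-out (15 sec integration) after a 15 min room-temperature substrate step quantifies HCVcc-Cre infection. Cells, 1,000 per well, had compound added 4 h post-plating, then virus at ~0.5 moi, and were cultured 44 h.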
Pf growth 48h: inhibits P. falciparum growth in the first generation, 48 h; P. falciparum luciferase growth in erythrocytes, 48 h; Potency, µM (doses to about 28.7 µM), for the others: top-dose activity change, negative = inhibition, most hits filed as inhibitors; 5.9% of 310,000 active
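Growth was read as firefly luciferase luminescence after a 48 h, 37 C, 5% CO2 exposure of compounds to reporter-bearing P. falciparum cultures (0.1% parasitemia, 2% hematocrit final) in Albumax-supplemented RPMI 1640.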
Pf growth 96h: P. falciparum growth inhibition at 96 hours | Potency, µM (titrated, usually from 28.7 µM), for inactives: top-dose activity change, negative = inhibition, hits mostly inhibitors | AID 504834 | 6.9% of 320,000 active | P. falciparum luciferase reporter growth, 96 h
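Luminescence readout: decreased luciferase signal marks inhibited growth of reporter-expressing P. falciparum in infected red cells (2% hematocrit, 0.05% parasitemia final), exposed to compound two generations (96 h, 37 C, 5% CO2).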
AmpC no deterg: inhibitors of E. coli AmpC beta-lactamase without detergent. P00811. AmpC nitrocefin hydrolysis, absorbance 480 nm, 0.0001% Triton. Potency, µM (highest dose often 57.1 µM), inactives show at the highest dose activity change, negative = inhibition, usual class: inhibitors. 0.52% of 330,000 active. AID 485341;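 further: plate controls were no compound for no effect and no enzyme for full effect; nearly all actives have a fitted effect of over 20% in size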
Target sequence (P00811 whole entry, looked up): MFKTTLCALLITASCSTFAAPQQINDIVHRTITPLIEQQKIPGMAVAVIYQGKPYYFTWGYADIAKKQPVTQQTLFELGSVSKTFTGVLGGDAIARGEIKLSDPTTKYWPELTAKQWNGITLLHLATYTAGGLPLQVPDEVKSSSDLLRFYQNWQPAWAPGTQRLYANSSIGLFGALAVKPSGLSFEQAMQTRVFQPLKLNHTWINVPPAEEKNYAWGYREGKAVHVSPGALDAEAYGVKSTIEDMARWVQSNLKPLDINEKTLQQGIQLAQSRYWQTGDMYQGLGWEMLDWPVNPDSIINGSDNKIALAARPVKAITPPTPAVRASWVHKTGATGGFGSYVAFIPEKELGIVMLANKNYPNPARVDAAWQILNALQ
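AmpC (5.3 nM in the dispensed reagent) in 20 mM phosphate pH 7.0 with 0.01% (detergent screen) or 0.0001% Triton X-100 was preincubated with compounds for 15 min at room temperature. Nitrocefin was then added from an 800 uM solution, and hydrolysis was followed at 480 nm.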
AmpC detergent: blocks E. coli AmpC beta-lactamase in detergent assay. P00811. AmpC hydrolysis of nitrocefin, absorbance 480 nm, 0.01% Triton. Potency, µM (series often up to 114 µM), for the others: top-dose activity change, negative = inhibition, hits mostly inhibitors. 0.041% of 370,000 active. AID 485294;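 further: 0% = no-compound wells and -100% = no-enzyme wells; nearly all actives have a fitted effect of over 25% in size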
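20 mM phosphate pH 7.0 + 0.01% (detergent screen) or 0.0001% Triton X-100; 5.3 nM AmpC reagent; cpd preinc 15 min RT; nitrocefin (800 uM stock) to start; A480 q20 s × 4 min; Activity was normalised to no-enzyme and no-compound control wells.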
AMA1 RON2 block: AMA1-RON2 (P. falciparum) interaction inhibition; Potency, µM (titrated, usually from 58.2 µM), for the others: at the highest dose activity change, negative = inhibition, actives largely listed as inhibitors; AID 720542; 0.2% of 360,000 active; AlphaScreen AMA1-biotinylated RON2 peptide binding;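 further: 0% = vehicle wells and -100% = peptide control; nearly all actives have a fitted effect of over 45% in size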
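AMA1 (3D7) with his tag at 25 nM final met compounds first, then biotinylated RON2 peptide at 25 nM; detection used donor plus acceptor beads, 10 µg/mL apiece, read by AlphaScreen after 30 min at room temperature.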
The depositor's hits bear a star; ? = inconclusive; · = no result given; ! = not active in a repeat; [ ] = dose if it differs, or a comment. Only some compounds are listed: those with a hit (about 11% of all), similar ones and a draw of the others. The call rests on the fitted dose curve; in most records, active means well fitted curve in the direction sought with a large enough effect; inconclusive means small, poorly fitted or top-dose-only effect, or another doubt; inactive means no such curve, though single readings can be large; an effect the other way counts as inactive or inconclusive. Unless noted, on the % scale 0 is the no-effect control and ±100 the full control effect; potency means the concentration at half of the fitted maximal effect.

SMILES	HCV inhibitor	Pf growth 48h	Pf growth 96h	AmpC no deterg	AmpC detergent	AMA1 RON2 block
CC(C)C(=O)Nc1ncc(Cc2ccccc2Cl)s1	?	-7.7%	-8.0%	-12.7%	5.6%	2.7%
Cc1cc(S(=O)(=O)Nc2nc(CN3CCOCC3)nc3sc4c(c23)CCC4)cc(C)c1C	-11.3%	-2.8%	5.3%	62.6%	-14.9%	8.4%
Cc1ccc(NCN2C(=O)c3ccccc3C2=O)cc1Cl	·	·	·	·	·	-7.1%
Cn1ncc2c(c(SCc3ccc(Cl)cc3Cl)nn2C)c1=O	?	7.38µM*	?	-12.3%	-4.4%	0.0%
CN(Cc1ccccc1)C(=S)NC(=O)c1ccc(-c2ccccc2)cc1	0.2%	?	7.38µM*	-32.0%	-2.6%	59.6%
NS(=O)(=O)c1ccc(CCNc2nc(CN3CCCCC3)nc3sc4c(c23)CCC4)cc1	?	11.7µM*	6.57µM*	1.0%	2.5%	-3.0%
Cc1ccc(Cl)cc1-n1ncc2c(Nc3cccc(C)c3C)ncnc21	·	·	·	·	2.4%	·
COc1ccc2sc(N(CCCN(C)C)C(=O)c3ccc(C(=O)c4ccccc4)cc3)nc2c1	?	13.1µM*	?	201.8%	?	-21.0%
O=C(NC1CN2CCC1CC2)c1ccc(-c2ccc([N+](=O)[O-])cc2)o1 (configuration not stated)	?	1.65µM*	?	9.5%	?	8.7%[2.32 µM]
Cc1nc2nc(NC(=O)c3ccccc3F)[nH]n2c(=O)c1Cl	·	·	·	·	20.1%	·
COc1ccc(-c2ccc(NS(=O)(=O)c3ccc(C(C)=O)cc3)cc2)nn1	·	·	·	·	-1.0%	·
Cc1cccc(C(C)C)c1NC(=O)c1ccc2c(c1)CCN2S(C)(=O)=O	·	·	·	·	15.9%	·
CCOC(=O)c1c(NC(=O)CSc2cn(CCNC(=O)c3ccccc3OC)c3ccccc23)sc2c1CCC2	·	·	·	·	8.1%	·
CCC(=NCCO)c1c(O)n(C2CCCCC2)c(=O)[nH]c1=O	14.3%	21.8%	21.0%	-20.6%	-4.8%	3.5%
CCOC(=O)Cc1csc(NC(=O)c2c(O)c3ccccc3n(CCC(C)C)c2=O)n1	10µM*	?	-17.9%	-7.3%	4.4%	38.2%
Cc1cc(=O)oc(C)c1C(=O)Nc1ccc2ncccc2c1	4.3%	9.28µM*	·	-1.9%	5.9%	1.1%
CCOC(=O)c1ccc2c(c1)C1C=CCC1C(C(=O)O)N2 (configuration not stated)	·	6.0%	·	-45.9%	?	·
CCOC(=O)c1ccc(/C=C2/C=C(c3ccccc3)N(c3ccc(Cl)c(C(=O)O)c3)C2=O)cc1	?	?	13.1µM*	-11.6%	-0.7%	-12.2%
Cc1ccc(CNC(=O)c2ccc(CSCc3ccccc3Cl)o2)cc1	·	·	·	·	-2.1%	·
CCn1c(SCc2nc3cc(OC)c(OC)cc3c(=O)[nH]2)nc2ccccc21	-7.5%	18.8%	?	-5.8%	6.6%	12.5%
CCOc1ccc(CNC(=O)CCS(=O)(=O)c2cc3c4c(c2)CCN4C(=O)CC3)cc1OC	·	·	·	·	-10.7%	·
CC(C)(C)P(=O)(c1ccncc1)N1CCCC1 (configuration not stated)	-2.9%	?	0.738µM*	-8.3%	?	1.9%
c1ccc(C2CNCCc3ccccc32)cc1 (configuration not stated)	-0.2%	-1.8%[0.00184 µM]	1.65µM*	-10.1%	-0.8%	-1.9%
CC1CCN(C(=O)CSc2nnc3c(n2)[nH]c2ccc(F)cc23)CC1	6.9%	1.65µM*	?	-12.9%	-5.8%	3.3%
O=[N+]([O-])c1ccc(N2CCNCC2)cc1N1CCCCC1	10µM*	-4.6%	-19.9%	-11.8%	4.5%	0.0%
SMILES	HCV inhibitor	Pf growth 48h	Pf growth 96h	AmpC no deterg	AmpC detergent	AMA1 RON2 block
CCN(CC)C(=O)c1sc2c(c1C)c(=O)n(-c1ccc(Cl)c(Cl)c1)c(=O)n2Cc1cc(=O)n2c(C)cccc2n1	·	·	·	·	4.8%	·
O=C(CCn1c(=O)c2cccn2c2ccc(F)cc21)NCc1ccccc1F	·	·	·	·	0.7%	·
CCCN1C(=O)c2ccccc2NC1c1ccc(Cl)cc1 (configuration not stated)	9.3%	13.1µM*	19.8%	-28.1%	-1.3%	7.5%
COc1ccc(C2CC(c3cccs3)=NN2C(=O)CSC2=NCCS2)cc1 (configuration not stated)	?	?	?	4.3%	0.9%	-2.7%
CCCC(C(=O)NCc1ccco1)N(C(=O)CNS(=O)(=O)c1ccccc1)c1ccccc1OC (configuration not stated)	-8.9%	10.4µM*	?	-22.4%	-11.0%	-1.5%
CCc1ccc(-c2cc(C)no2)cc1S(=O)(=O)NCc1ccc(OC)cc1	·	·	·	·	3.1%	·
COc1ccc(C(c2nnnn2C2CCCC2)N2CCc3ccccc3C2)cc1OC (configuration not stated)	-11.0%	3.7µM*	34.8%	112.1%	-10.3%	-19.5%
O=C(Nc1nc2ccccc2n1CCN1CCOCC1)c1ccc(COc2ccccc2Br)o1	10µM*	?	-12.6%[5.75 µM]	-8.5%	?	17.7%
O=C(CSc1nnc2scc(-c3ccc(Cl)cc3)n12)Nc1ccccc1F	·	·	·	·	2.8%	·
CCN(CC)C(=O)c1sc(NC(=O)c2nc3ncccn3n2)c(C(=O)OC)c1C	·	·	·	·	-0.6%	·
CC1CCC(NC(=O)C2(C)CCC(=O)N2Cc2cccnc2)CC1 (configuration not stated)	4.5%	19.2%	19.6%	44.7µM*	?	-5.9%
CCn1nnc2cc(C(=O)Nc3ccc(Cl)cc3C)ccc21	·	·	·	·	1.2%	·
CC(=O)c1ccc(NC(=O)Cn2c(=O)n(Cc3ccco3)c(=O)c3sc4ccccc4c32)cc1	·	·	·	·	24.0%	·
O=C(CSc1nc(C2CC2)nc2ccccc12)N1c2ccccc2Sc2ccccc21	-0.7%	?	?	0.316µM*	-1.5%	0.9%
Clc1cc2nc3ccccn3c2cc1Cl	25.1µM*	22.0%	80.5%	-15.9%	1.8%	49.8%
COC(=O)c1cc(CSC(=N)N)ccc1OCCC(C)C	?	4.65µM*	6.57µM*	12.5%	5.1%	-9.7%
COc1ccc(C(=O)CC(=O)c2ccccc2)cc1	-9.6%	·	·	·	·	34.1%
